From PubChem BioAssay
Shown are actives, neighbours in structure and some others; about 7.3% of the full set was active somewhere.
NIH3T3 tox = Cytotoxic Profiling in NIH 3T3 Cell Line of Diverse Libraries Using Quantitative High-Throughput Screening; Potency, µM (doses to about 96.7 µM), without a hit: top-dose activity change, negative = cytotoxicity, usual class: inhibitors; 4.3% of 94,000 active; NIH 3T3 viability, CellTiter-Glo ATP luminescence, 48-72 h; AID 1345082, 2018; further: potency means the concentration at half of the fitted maximal effect; on the % scale 0 is the no-effect control and ±100 the full control effect; nearly all actives have a fitted effect of over 55% in size
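First NIH 3T3 cells are plated at 400 cells/well; next compound is pinned in; then plates incubate 48 or 72 hr at 37 °C; finally CellTiter-Glo is added and luminescence read after 10 min.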
SNCA expr inhib = Primary qHTS assay for inhibitors of alpha-synuclein gene (SNCA) expression; HEK-293 SNCA-luciferase knock-in, luminescence, 24 h; Potency, µM (highest dose often 57.2 µM), without a hit: top-dose activity change, negative = inhibition, hits mostly inhibitors; 0.17% of 140,000 active; AID 1671194, 2021;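 further: potency means the concentration at half of the fitted maximal effect; plate controls were DMSO cells for no effect and cell-free wells for full effect; nearly all actives have a fitted effect of over 45% in size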
HEK cytotox = Cytotoxic Profiling in HEK 293 Cell Line of Diverse Libraries Using Quantitative High-Throughput Screening; Potency, µM (top dose mostly 115 µM), without a hit: at the top dose activity change, negative = cytotoxicity, hits mostly inhibitors; HEK 293 viability, ATP luminescence (CellTiter-Glo), 48-72 h; AID 1345083, 2018; 6.6% of 94,000 active; further: potency means the concentration at half of the fitted maximal effect; on the % scale 0 is the no-effect control and ±100 the full control effect; nearly all actives have a fitted effect of over 60% in size
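Viability of HEK 293 cells, plated at 250 cells/well, was judged by cellular ATP after compound treatment for 48 or 72 hr. Luminescence was imaged 10 min after CellTiter-Glo addition at room temperature.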
IP6K1 inhibitor = Primary qHTS assay for small molecule inhibitors of Inositol hexaphosphate kinase 1 (IP6K1) | IP6K1 kinase, ADP-Glo luminescence, 2 h; hits give low values | activity change, % (series mostly up to about 58 µM) | 0.81% of 140,000 active | AID 1645851, 2021; in the data active means activity change below about -25%; further: on the % scale 0 is the no-effect control and ±100 the full control effect
Target sequence (Q92551 whole entry, looked up): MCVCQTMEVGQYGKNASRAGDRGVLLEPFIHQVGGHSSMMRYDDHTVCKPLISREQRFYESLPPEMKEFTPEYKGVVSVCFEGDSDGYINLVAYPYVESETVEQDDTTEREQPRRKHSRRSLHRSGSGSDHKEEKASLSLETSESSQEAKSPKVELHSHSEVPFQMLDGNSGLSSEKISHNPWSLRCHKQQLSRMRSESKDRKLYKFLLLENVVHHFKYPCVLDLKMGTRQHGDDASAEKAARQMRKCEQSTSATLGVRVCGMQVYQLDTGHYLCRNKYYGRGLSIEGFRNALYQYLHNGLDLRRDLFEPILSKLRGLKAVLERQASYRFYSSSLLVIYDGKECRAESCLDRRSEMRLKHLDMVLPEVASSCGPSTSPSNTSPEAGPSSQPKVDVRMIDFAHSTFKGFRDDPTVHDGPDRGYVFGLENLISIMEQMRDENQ
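ADP-Glo luminescence measures ADP made by human IP6K1 during a 2 h RT reaction with ATP/IP6 (mix at 1.3 mM/130 uM); top library doses 57.5 and 19.1 uM final.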
FLuc inh-1 = Firefly luciferase inhibition profiling of diverse chemical library using quantitative high-throughput screening; purified P. pyralis luciferase, luminescence, biochemical; Potency, µM (series often up to 115 µM), usual class: inhibitors; 2.5% of 76,000 active; further: potency means the concentration at half of the fitted maximal effect; on the % scale 0 is the no-effect control and ±100 the full control effect; nearly all actives have a fitted effect of over 65% in size
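Purified 10nM P. pyralis luciferase with 10uM D-luciferin and 10uM ATP in 50mM Tris acetate pH 7.5, 10mM Mg acetate, 0.01% Tween-20, 0.05% BSA. qHTS titration; luminescence read by CCD imager.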
HEK293 viab = GF-AFC viability counterscreen for inhibitors of alpha-synuclein gene (SNCA) expression; HEK-293-SNCA-luc viability, GF-AFC fluorescence, 24 h; Potency, µM (titrated, usually from 57.1 µM), inactives show top-dose activity change, negative = cytotoxicity, hits mostly cytotoxic; 0.12% of 150,000 active;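 further: potency means the concentration at half of the fitted maximal effect; 0% = DMSO-treated cells and -100% = medium-only wells without cells; nearly all actives have a fitted effect of over 30% in size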
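Cytotoxicity counterscreen: after 24 h compound treatment of genome-edited SNCA-luciferase HEK-293 cells, live-cell protease substrate GF-AFC read by fluorescence after 30 min; activity scaled between DMSO (0%) and medium-only (-100%), curves Hill-fitted.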
FLuc SDR -ATP = Firefly luciferase (FLuc-C-HiBiT) SDR gain of signal screen - without ATP. shares compounds with FLuc inh-1. Purified FLuc-C-HiBiT, Nano-Glo HiBiT luminescence, no ATP. Potency, µM (top dose mostly 32.7 µM), for the others: at the highest dose activation (signal gain), hits mostly activators. 7.8% of 1,300 active. AID 1963318, 2024; further: potency means the concentration at half of the fitted maximal effect; nearly all actives have a fitted effect of over 55% in size
FLuc SDR ATP = Firefly luciferase (FLuc-C-HiBiT) SDR gain of signal screen - plus ATP; shares compounds with FLuc inh-1; Potency, µM (series often up to 32.7 µM), inactives show top-dose activation (gain of signal), actives largely listed as activators; 8.7% of 1,300 active; AID 1963319, 2024; purified FLuc-C-HiBiT + ATP, HiBiT complementation luminescence;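 further: signal reports ligand binding via conformational change of the enzyme rather than luciferase catalysis; potency means the concentration at half of the fitted maximal effect; % of control where 0% means no effect; nearly all actives have a fitted effect of over 55% in size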
FLuc inh-2 = Firefly luciferase (FLuc-C-HiBiT) enzymatic inhibition screen - Functional assay. 42% of 1,300 active. shares compounds with FLuc inh-1. Potency, µM (series often up to 32.7 µM), for the others: at the highest dose activity change, negative = inhibition, hits mostly inhibitors. purified FLuc-C-HiBiT enzyme, luciferin luminescence; further: potency means the concentration at half of the fitted maximal effect; on the % scale 0 is the no-effect control and ±100 the full control effect; nearly all actives have a fitted effect of over 70% in size
* hit, by the source's call; i = inactive; ? = inconclusive; . = not tested or not shown; [ ] = remark or other dose. Unless noted, the call rests on the fitted dose curve; in most records, active means well fitted curve in the direction sought with a large enough effect; inconclusive means small, poorly fitted or top-dose-only effect, or another doubt; inactive means no such curve, though single readings can be large; an effect the other way counts as inactive or inconclusive.

SMILES	NIH3T3 tox	SNCA expr inhib	HEK cytotox	IP6K1 inhibitor	FLuc inh-1	HEK293 viab	FLuc SDR -ATP	FLuc SDR ATP	FLuc inh-2
Cc1ccc2nc(-c3ccc(N=Nc4cc(S(=O)(=O)O)c5ccccc5c4O)cc3)sc2c1S(=O)(=O)O	.	.	.	.	.	.	1.5%	2.4%	12.4µM*
Cc1ccc(-c2noc(-c3nc(-c4ccncc4)no3)n2)cc1	-9.9%	43.0%	-12.9%	0.0	i	1.8%	.	.	.
COc1ccc(OC)c2nc(-c3cccc(Cl)c3)c(CN3CCCC(O)C3)cc12 (centres undefined)	?	-17.9%	?	12.1	i	-5.7%	.	.	.
O=C(NCCc1ccccc1F)C1CCN(c2ccnc3ccnn23)CC1	?	-6.5%	?	24.1	.	-0.6%	.	.	.
CCNC(=O)N1CC(Oc2ccc(-c3nc(-c4ccccc4)no3)cc2)C1	-34.4%	6.0%	?	3.9	0.631µM*	-15.0%	18.6%	18.8%	?
Cc1ccccc1CCNC(=O)c1ccc2c(c1)nc1n2CCOC1	.	-53.8%	.	-5.1	.	10.2%	12.4µM*	?	4.95µM*
COc1cccc(-c2cccc(COc3cnc4c(ccn4CC(=O)O)c3)c2)c1	.	.	.	.	.	.	7.4%[49.3 µM]	4.8%[49.3 µM]	?
COC[C@@H]1CCCN1Cc1cn(-c2ccccc2)nc1-c1ccc(OC)cc1F	?	-7.9%	?	3.3	?	-4.8%	.	.	.
O=C(Nc1ccccc1)N1CC(Oc2ccc(-c3nc(-c4ccccc4)no3)cc2)C1	-3.1%	32.5%	?	-0.1	1.26µM*	5.0%	16.9%	14.4%	?
COc1ccc(OC)c(-c2nc3ccc(OC)cc3s2)c1	.	.	.	.	.	.	20.9%	14.5%	?
Cc1ccc(NC(=O)[C@@H]2CNC[C@H](C(=O)N3CCN(CCO)CC3)C2)cc1	-1.3%	-4.9%	3.3%	-16.9	i	1.1%	.	.	.
CCc1nc2c(c(-c3ccc(OC)cc3)n1)CCN(Cc1cccc(NC(C)=O)c1)CC2	i	3.7%	i	9.5	.	1.2%	.	.	.
Cc1ccccc1CN1CC[C@H](c2nc3ccccc3s2)C1	?	189.8%[87.6 µM]	70.8µM*	-15.2	7.94µM*	0.9%[87.6 µM]	12.4%[49.3 µM]	10.0%[49.3 µM]	?
O=C(O)COCC(=O)N[C@H]1CCN2C(=O)c3cc(/C=C/c4ccccc4)ccc3NC(=O)[C@H]12	i	-11.9%	4.6%	-0.9	7.94µM*	4.0%	29.1%	?	?
COc1ccc(C(=O)N2CCC(Cc3nc(-c4ccccc4)no3)CC2)cc1OC	?	?	?	-14.5	i	?	.	.	.
CCc1[nH]c2ccc(CNC(=O)[C@H]3[C@@H]4C=C[C@@]5(CN(C)C(=O)[C@@H]35)O4)cc2c1C	-0.4%	-17.5%	-2.3%	1.4	i	-9.8%	.	.	.
COc1ccc(NC(=O)Cn2c(-c3cnccn3)nc(C)c(C)c2=O)cc1	-8.0%	-25.3%	-15.8%	6.0	i	-23.8%	.	.	.
Cc1ccc2nc(C3CCCN(Cc4cccc(-c5cccs5)c4)C3)[nH]c(=O)c2c1 (centres undefined)	?	?	?	21.1	i	3.4%	.	.	.
COc1cccc(OCc2nc3ccccc3n2Cc2ccccc2)c1	.	47.5%	.	-3.3	.	9.2%	12.4%	9.2%	-15.8%
CCC(=O)N1CCc2c(C(=O)O)cccc21	-23.8%	137.8%	-7.5%	11.6	28.2µM*	0.7%	9.3%	19.3%	-12.9%
Cc1cnc(CCNC(=O)Nc2ccc3c(c2)OCCO3)n1Cc1ccc(F)cc1	-18.7%	121.1%	39.8µM*	2.3	14.1µM*	10.7%	18.7%	15.1%	?
O=C1CCc2cc(NC(=O)c3n[nH]c4ccccc34)ccc2N1	?	69.9%	?	0.9	2.82µM*	-5.8%	?	?	3.13µM*
O=c1[nH]c(=O)n(C2CCCCC2)c(O)c1C1=Nc2ccccc2SC(c2ccccc2)C1 (centres undefined)	.	95.7%	.	-9.5	.	6.4%	.	.	.
COc1cccc(CN2CCCC(Cc3ncc(C)n3Cc3ccc(F)cc3)C2)c1 (centres undefined)	?	-10.2%	?	4.4	.	-17.3%	.	.	.
O=C(Nc1ccc(F)cc1)c1cc2cccnn2n1	?	80.3%[87.6 µM]	?	3.6	14.1µM*	-8.0%[87.6 µM]	25.2%[49.3 µM]	18.8%[49.3 µM]	?
SMILES	NIH3T3 tox	SNCA expr inhib	HEK cytotox	IP6K1 inhibitor	FLuc inh-1	HEK293 viab	FLuc SDR -ATP	FLuc SDR ATP	FLuc inh-2
O=C(NCCc1ccc(Cl)cc1)C1CCc2nnc(-c3ccc(F)cc3)n21 (centres undefined)	-13.6%	-15.3%	-24.7%	19.9	.	-7.6%	.	.	.
Clc1ccc(OCc2nc3ccccc3n2Cc2ccccc2)c(Cl)c1	.	201.8%	.	-0.8	.	6.0%	15.2%	10.7%	?
CCOc1ccc(-n2nc(CO)c(C(=O)NCc3cccc(OC)c3)n2)cc1	.	81.3%	.	18.6	.	-13.1%	22.9%	15.5%	?
Cn1ncc2c(C(=O)NCC#N)cc(-c3ccccc3C(F)(F)F)nc21	?	.	-25.6%	-0.9	.	.	.	.	.
O=C(NC1CCN(c2ccnc3ccnn23)CC1)c1ccc(F)cc1	-30.1%	-2.5%	?	5.4	.	-5.7%	.	.	.
C#CCN(C)C(=O)C[C@@H]1c2nc(NC(=O)CCCCC)sc2C[C@@H]2[C@](C)(CO)[C@H](O)CC[C@]21C	-5.7%	-12.0%	-12.4%	-3.3	i	1.0%	.	.	.
CC(=O)NC1(C)CCN(Cc2ccc(-c3ccc4c(ccn4C)c3)cc2)C1 (centres undefined)	?	?	?	13.3	4.47µM*	-5.8%[87.6 µM]	25.4%[49.3 µM]	?	7.18µM*
